The source of these data is PubChem BioAssay (NCI).

Assay [1] is described as follows: NCI Yeast Anticancer Drug Screen. Data for the rad50 strain (AID 155).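 Further: 0% = growth of vehicle-only cultures of the same strain.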 The settings on record: S. cerevisiae rad50 strain growth inhibition, stronger effect = higher value. The essentials: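 Cells are treated with compound, grown, and their growth is then scored against vehicle-only cultures of the same repair-deficient yeast strain.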
The nature of assay [2]: NCI Yeast Anticancer Drug Screen. Data for the mec2-1 strain (AID 157). The settings on record: S. cerevisiae mec2-1 strain, stronger effect = higher value. The essentials:
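mec2-1 yeast strain, carrying an alteration in DNA damage repair or cell cycle control, was exposed to compounds; growth inhibition was measured relative to vehicle-treated controls.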

Assay [3] in a line: NCI Yeast Anticancer Drug Screen. Data for the sgs1 mgt1 strain (AID 161).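 Further: 0% = growth of cultures given vehicle only.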 To be noted: S. cerevisiae sgs1 mgt1 strain, stronger effect = higher value. The essentials: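 This yeast growth screen uses a strain with defined DNA-repair lesions; compound-treated growth is compared with vehicle-treated growth.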
A short description of assay [4]: NCI Yeast Anticancer Drug Screen. Data for the cln2 rad14 strain (AID 165).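 Further: 0% = growth equal to vehicle treated cultures.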 To be noted: S. cerevisiae cln2 rad14 strain, stronger effect = higher value. The essentials:
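Yeast carrying cln2 and rad14 alterations (cell cycle control and DNA damage repair) were exposed to compounds. Growth inhibition was measured against vehicle-treated controls.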

Assay [5] is described as follows: NCI Yeast Anticancer Drug Screen. Data for the bub3 strain (AID 167). To be noted: S. cerevisiae bub3 mutant strain, stronger effect = higher value. The essentials:
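Part of a panel of yeast mutants defective in DNA damage repair or cell cycle regulation. Each strain is grown with compound, and inhibition is calculated relative to solvent-treated cultures.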

Assay [6] can be described thus: NCI Yeast Anticancer Drug Screen. Data for the mlh1 rad18 strain (AID 175). The settings on record: S. cerevisiae mlh1 rad18 strain growth inhibition, stronger effect = higher value. The essentials: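 Growth inhibition of the yeast strain was measured after compound exposure and expressed relative to vehicle-treated controls. The strain carries defined defects in DNA damage repair.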

Setting [7] is: at 5.0 µM (retest, dose inferred, filed as 0.5).
Where [8] appears, read: at 50.0 µM (retest, dose inferred, filed as 5.0).

Compounds without any hit were thinned out: in the full panel of roughly 79,000, 15% have a hit. A number with no mark means an inactive call. Active and inactive are the calls of the source. No stated cut-off is given here; in the data, active means growth inhibition above about 70%; inactive means the rest.

Take `CC(=O)O[C@H]1CC[C@H]2[C@@H]3CC[C@H]4CC(=O)CC[C@@H]4[C@H]3CC[C@]12C`: the growth inhibition in assay [1] (setting [7]) was -2%; in assay [1] (setting [8]), -19%; in assay [1] (at 50.0 µM), 11%; in assay [2] (setting [7]) it was -2%; in assay [2] (setting [8]), -9%; in assay [2] (at 50.0 µM), 10.8%. Also, the growth inhibition in assay [3] (setting [7]) is -2%; in assay [3] (setting [8]), -10%; in assay [3] (at 50.0 µM) it was 88.6% (active); in assay [4] (setting [7]), -14%; in assay [4] (setting [8]), -6%; in assay [4] (at 50.0 µM) it was 1.15%. For the same compound, the growth inhibition was 4% in assay [5] (setting [7]); 7% in assay [5] (setting [8]); 61.5% in assay [5] (at 50.0 µM); -1% in assay [6] (setting [7]); -7% in assay [6] (setting [8]); -1.35% in assay [6] (at 50.0 µM).
Regarding `CS(=O)(=O)[O-].CS(=O)(=O)[O-].NC1CCCCC1N.[Pt+4]` (configuration not stated), the growth inhibition is 99% (active) in assay [1] (setting [7]); 99% (active) in assay [1] (setting [8]); 90.7% (active) in assay [1] (at 50.0 µM); 100% (active) in assay [2] (setting [7]); 99% (active) in assay [2] (setting [8]); 91.2% (active) in assay [2] (at 50.0 µM). The growth inhibition was 100% (active) in assay [3] (setting [7]); 99% (active) in assay [3] (setting [8]); 92% (active) in assay [3] (at 50.0 µM); 100% (active) in assay [4] (setting [7]); 99% (active) in assay [4] (setting [8]); 90.9% (active) in assay [4] (at 50.0 µM). The growth inhibition in assay [5] (setting [7]) is 99% (active); in assay [5] (setting [8]), 99% (active); in assay [5] (at 50.0 µM) it was 91.2% (active); in assay [6] (setting [7]) it was 99% (active); in assay [6] (setting [8]), 98% (active); in assay [6] (at 50.0 µM), 88.3% (active).
For `COC1=C(N2CC2)C(=O)C(OC)=C(N2CC2)C1=O`, the growth inhibition in assay [1] (setting [7]) was 95% (active); in assay [1] (setting [8]), 97% (active); in assay [1] (at 50.0 µM), 98.3% (active); in assay [2] (setting [7]), 95% (active); in assay [2] (setting [8]) it was 98% (active); in assay [2] (at 50.0 µM) it was 97.8% (active). Further, the growth inhibition is 90% (active) in assay [3] (setting [7]); 97% (active) in assay [3] (setting [8]); 98.2% (active) in assay [3] (at 50.0 µM); 91% (active) in assay [4] (setting [7]); 98% (active) in assay [4] (setting [8]); 98.8% (active) in assay [4] (at 50.0 µM). The growth inhibition in assay [5] (setting [7]) was 49%; in assay [5] (setting [8]), 98% (active); in assay [5] (at 50.0 µM), 97.1% (active); in assay [6] (setting [7]) it was 96% (active); in assay [6] (setting [8]), 98% (active); in assay [6] (at 50.0 µM) it was 97.6% (active).
For the compound `CC[C@H](C)c1occ2c(O)c(C(=O)O)c(=O)cc-2c1C`, the growth inhibition is 56% in assay [1] (setting [7]); 98% (active) in assay [1] (setting [8]); 24.5% in assay [1] (at 50.0 µM); 71% (active) in assay [2] (setting [7]); 99% (active) in assay [2] (setting [8]); -2.7% in assay [2] (at 50.0 µM). Moreover, the growth inhibition in assay [3] (setting [7]) is 99% (active); in assay [3] (setting [8]), 99% (active); in assay [3] (at 50.0 µM) it was 12.2%; in assay [4] (setting [7]), 31%; in assay [4] (setting [8]) it was 99% (active); in assay [4] (at 50.0 µM) it was 3.2%. Also, the growth inhibition is 74% (active) in assay [5] (setting [7]); 99% (active) in assay [5] (setting [8]); 12.2% in assay [5] (at 50.0 µM); 88% (active) in assay [6] (setting [7]); 98% (active) in assay [6] (setting [8]); 81.2% (active) in assay [6] (at 50.0 µM).
Take `C[As](C)SCCC(CCCCC(=O)O)S[As](C)C` (configuration not stated): the growth inhibition was 27% in assay [1] (setting [7]); 38% in assay [1] (setting [8]); 66.2% in assay [1] (at 50.0 µM); 27% in assay [2] (setting [7]); 32% in assay [2] (setting [8]); 47% in assay [2] (at 50.0 µM). For the same compound, the growth inhibition was 2% in assay [3] (setting [7]); -69% in assay [3] (setting [8]); 78.3% (active) in assay [3] (at 50.0 µM); 5% in assay [4] (setting [7]); -52% in assay [4] (setting [8]); 37.4% in assay [4] (at 50.0 µM). The growth inhibition in assay [5] (setting [7]) is 2%; in assay [5] (setting [8]) it was -42%; in assay [5] (at 50.0 µM) it was 76.5% (active); in assay [6] (setting [7]), 39%; in assay [6] (setting [8]), 65%; in assay [6] (at 50.0 µM) it was 25.4%.
For `c1ccc2c(c1)[As]=c1ccccc1=[As]2` (configuration not stated), the growth inhibition was 65% in assay [1] (setting [7]); 99% (active) in assay [1] (setting [8]); 89% (active) in assay [1] (at 50.0 µM); 95% (active) in assay [2] (setting [7]); 99% (active) in assay [2] (setting [8]); 91.5% (active) in assay [2] (at 50.0 µM). The growth inhibition in assay [3] (setting [7]) was 58%; in assay [3] (setting [8]), 99% (active); in assay [3] (at 50.0 µM), 92% (active); in assay [4] (setting [7]), 36%; in assay [4] (setting [8]) it was 99% (active); in assay [4] (at 50.0 µM), 92.1% (active). Further, the growth inhibition is 91% (active) in assay [5] (setting [7]); 98% (active) in assay [5] (setting [8]); 90.2% (active) in assay [5] (at 50.0 µM); 72% (active) in assay [6] (setting [7]); 99% (active) in assay [6] (setting [8]); 91.4% (active) in assay [6] (at 50.0 µM).
For `O=C(CBr)Nc1ccccc1Cl`, the growth inhibition in assay [1] (setting [7]) was 19%; in assay [1] (setting [8]), 99% (active); in assay [1] (at 50.0 µM), 99.3% (active); in assay [2] (setting [7]), -3%; in assay [2] (setting [8]) it was 99% (active); in assay [2] (at 50.0 µM), 99.5% (active). Further, the growth inhibition in assay [3] (setting [7]) is 40%; in assay [3] (setting [8]) it was 98% (active); in assay [3] (at 50.0 µM) it was 99.1% (active); in assay [4] (setting [7]), 20%; in assay [4] (setting [8]) it was 99% (active); in assay [4] (at 50.0 µM), 98.5% (active). Moreover, the growth inhibition was 23% in assay [5] (setting [7]); 99% (active) in assay [5] (setting [8]); 99.5% (active) in assay [5] (at 50.0 µM); 18% in assay [6] (setting [7]); 99% (active) in assay [6] (setting [8]); 99.2% (active) in assay [6] (at 50.0 µM).
For the compound `C[CH2][Sn]([CH2]C)([S]CCS(=O)(=O)O)[S]CCS(=O)(=O)O` (tested in a mixture with another compound), the growth inhibition in assay [1] (setting [7]) was 18%; in assay [1] (setting [8]) it was 26%; in assay [1] (at 50.0 µM), 53.9%; in assay [2] (setting [7]), 17%; in assay [2] (setting [8]) it was 46%; in assay [2] (at 50.0 µM) it was 45.8%. In addition, the growth inhibition in assay [3] (setting [7]) is -22%; in assay [3] (setting [8]), 54%; in assay [3] (at 50.0 µM), 27.3%; in assay [4] (setting [7]), -10%; in assay [4] (setting [8]), 67%; in assay [4] (at 50.0 µM) it was 19%. For the same compound, the growth inhibition in assay [5] (setting [7]) was -1%; in assay [5] (setting [8]), 66%; in assay [5] (at 50.0 µM) it was 17.6%; in assay [6] (setting [7]) it was 16%; in assay [6] (setting [8]), 32%; in assay [6] (at 50.0 µM), -25.9%.
As to `CCC[CH2][Sn]([Cl])([Cl])[CH2]CCC`, the growth inhibition in assay [1] (setting [7]) is 96% (active); in assay [1] (setting [8]), 98% (active); in assay [1] (at 50.0 µM), 99.5% (active); in assay [2] (setting [7]) it was 98% (active); in assay [2] (setting [8]), 98% (active); in assay [2] (at 50.0 µM), 99.3% (active). Besides, the growth inhibition in assay [3] (setting [7]) was 96% (active); in assay [3] (setting [8]), 96% (active); in assay [3] (at 50.0 µM), 99.2% (active); in assay [4] (setting [7]) it was 98% (active); in assay [4] (setting [8]), 98% (active); in assay [4] (at 50.0 µM), 98.7% (active). In addition, the growth inhibition is 98% (active) in assay [5] (setting [7]); 98% (active) in assay [5] (setting [8]); 99.5% (active) in assay [5] (at 50.0 µM); 98% (active) in assay [6] (setting [7]); 97% (active) in assay [6] (setting [8]); 98.8% (active) in assay [6] (at 50.0 µM).
